Source: publication PMC7862700, “An all-to-all approach to the identification of sequence-specific readers for epigenetic DNA modifications on cytosine”

Legend:
Experiment in all cases: DAPPL (digital affinity profiling via proximity ligation, sequencing); 10 mM Tris-HCl pH 7.5, 50 mM NaCl, 1 mM DTT, 4% glycerol, room temperature, 30 min; GST-TFs on glutathione beads, 16-mer random dsDNA library, 0.1% formaldehyde crosslink after washing; high values mean tight binding
Details in all cases: protein: recombinant; tags: N-terminal GST; dsDNA, one strand shown
ELK4 = target: T1, ELK4 (Homo sapiens, UniProt P28324-2 1-405)
T1 sequence: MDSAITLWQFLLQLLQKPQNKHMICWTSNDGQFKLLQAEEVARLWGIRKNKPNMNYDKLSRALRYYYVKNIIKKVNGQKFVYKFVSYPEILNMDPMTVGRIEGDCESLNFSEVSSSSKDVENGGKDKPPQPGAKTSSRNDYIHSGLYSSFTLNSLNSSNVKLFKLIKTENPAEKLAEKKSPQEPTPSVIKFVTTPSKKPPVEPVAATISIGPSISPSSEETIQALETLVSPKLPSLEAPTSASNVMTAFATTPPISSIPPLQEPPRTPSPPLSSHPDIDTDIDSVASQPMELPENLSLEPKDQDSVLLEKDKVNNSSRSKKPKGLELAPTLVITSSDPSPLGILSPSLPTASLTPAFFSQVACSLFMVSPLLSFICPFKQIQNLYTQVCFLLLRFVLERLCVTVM
How it was run: (§1)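 Human transcription factors fused to GST were expressed in yeast, captured on glutathione beads, given DNA barcodes and pooled with a GST-only negative control. Pools were incubated with 200 nmole of a 16-mer random double-stranded DNA library in Tris/NaCl/DTT/glycerol buffer at room temperature for 30 min. They were then washed, crosslinked with 0.1% formaldehyde, proximity-ligated (BsaI/T4 ligase, 1 h, 37 °C), PCR-amplified and sequenced on an Illumina NextSeq500. Binding signal is each 6-mer's read frequency for a factor divided by its frequency for the GST control.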

ETV2 = target: T2, ETV2 (Homo sapiens, UniProt O00321 1-342)
T2 sequence: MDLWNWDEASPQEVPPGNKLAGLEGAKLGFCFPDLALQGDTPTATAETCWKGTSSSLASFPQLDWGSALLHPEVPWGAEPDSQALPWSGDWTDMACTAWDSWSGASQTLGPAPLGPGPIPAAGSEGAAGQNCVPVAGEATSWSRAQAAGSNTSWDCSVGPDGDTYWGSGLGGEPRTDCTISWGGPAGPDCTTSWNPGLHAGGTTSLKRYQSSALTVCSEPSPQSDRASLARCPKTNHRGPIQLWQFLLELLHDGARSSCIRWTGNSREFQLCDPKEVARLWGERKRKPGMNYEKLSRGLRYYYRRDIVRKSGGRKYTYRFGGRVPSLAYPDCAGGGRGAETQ
How it was run: as §1

ELF3 = target: T3, ELF3 (Homo sapiens, UniProt P78545 1-371)
T3 sequence: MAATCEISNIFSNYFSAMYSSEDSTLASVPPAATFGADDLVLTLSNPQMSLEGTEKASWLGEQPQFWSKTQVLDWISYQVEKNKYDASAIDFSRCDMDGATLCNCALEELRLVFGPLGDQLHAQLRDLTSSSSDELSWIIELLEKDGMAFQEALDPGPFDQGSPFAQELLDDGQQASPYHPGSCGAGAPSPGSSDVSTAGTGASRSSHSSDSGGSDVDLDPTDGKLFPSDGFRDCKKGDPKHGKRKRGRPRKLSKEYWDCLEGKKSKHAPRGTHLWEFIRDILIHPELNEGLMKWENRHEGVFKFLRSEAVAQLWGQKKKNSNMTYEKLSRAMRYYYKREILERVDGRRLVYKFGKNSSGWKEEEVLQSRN
How it was run: as §1

ETV1 = ETV1 (Homo sapiens, UniProt P50549 1-477)
How it was run: as §1

ERF = target: T4, ERF (Homo sapiens, UniProt P50548 1-548)
T4 sequence: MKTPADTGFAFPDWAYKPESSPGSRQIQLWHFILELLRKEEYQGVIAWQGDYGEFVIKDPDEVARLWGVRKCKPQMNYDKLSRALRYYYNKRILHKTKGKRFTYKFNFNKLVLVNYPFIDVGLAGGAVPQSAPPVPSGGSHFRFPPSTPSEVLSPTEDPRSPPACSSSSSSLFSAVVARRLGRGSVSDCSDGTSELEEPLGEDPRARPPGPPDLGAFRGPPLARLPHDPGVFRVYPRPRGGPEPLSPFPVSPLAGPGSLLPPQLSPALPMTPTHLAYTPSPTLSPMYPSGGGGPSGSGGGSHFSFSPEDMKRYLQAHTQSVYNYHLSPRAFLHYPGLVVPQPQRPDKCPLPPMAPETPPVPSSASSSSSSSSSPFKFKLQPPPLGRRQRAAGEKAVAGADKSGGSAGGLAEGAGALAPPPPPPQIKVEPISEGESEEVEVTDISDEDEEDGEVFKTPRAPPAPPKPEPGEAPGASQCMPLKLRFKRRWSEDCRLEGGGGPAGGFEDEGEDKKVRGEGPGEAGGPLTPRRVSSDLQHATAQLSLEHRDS
How it was run: as §1

ETV3L = target: T5, ETV3L (Homo sapiens, UniProt Q6ZN32 1-361)
T5 sequence: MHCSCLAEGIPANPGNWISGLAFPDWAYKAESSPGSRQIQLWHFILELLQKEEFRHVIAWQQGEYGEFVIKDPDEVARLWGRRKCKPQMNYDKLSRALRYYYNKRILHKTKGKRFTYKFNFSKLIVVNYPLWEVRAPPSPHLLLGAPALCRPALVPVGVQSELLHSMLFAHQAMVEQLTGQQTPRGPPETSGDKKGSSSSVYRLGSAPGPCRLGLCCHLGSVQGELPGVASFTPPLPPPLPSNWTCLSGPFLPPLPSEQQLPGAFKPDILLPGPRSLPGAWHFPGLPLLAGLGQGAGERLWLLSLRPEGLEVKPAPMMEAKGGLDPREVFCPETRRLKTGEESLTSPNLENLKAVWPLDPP
How it was run: as §1

ETS2 = target: T6, ETS2 (Homo sapiens, UniProt P15036 1-469)
T6 sequence: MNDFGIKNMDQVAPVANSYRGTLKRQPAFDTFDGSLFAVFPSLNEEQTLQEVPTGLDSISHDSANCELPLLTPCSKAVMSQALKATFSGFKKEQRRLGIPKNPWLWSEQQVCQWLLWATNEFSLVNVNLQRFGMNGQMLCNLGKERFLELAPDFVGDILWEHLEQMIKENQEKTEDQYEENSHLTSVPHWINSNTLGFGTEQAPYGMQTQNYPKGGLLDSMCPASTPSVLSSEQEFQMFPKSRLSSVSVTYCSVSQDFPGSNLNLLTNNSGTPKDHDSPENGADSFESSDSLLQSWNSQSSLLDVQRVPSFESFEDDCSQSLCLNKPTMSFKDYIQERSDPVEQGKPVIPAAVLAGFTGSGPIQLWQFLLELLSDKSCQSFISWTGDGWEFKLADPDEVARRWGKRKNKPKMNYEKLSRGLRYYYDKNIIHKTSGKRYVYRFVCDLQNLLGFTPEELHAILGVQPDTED
How it was run: as §1

ETV7 = target: T7, ETV7 (Homo sapiens, UniProt Q9Y603 1-341)
T7 sequence: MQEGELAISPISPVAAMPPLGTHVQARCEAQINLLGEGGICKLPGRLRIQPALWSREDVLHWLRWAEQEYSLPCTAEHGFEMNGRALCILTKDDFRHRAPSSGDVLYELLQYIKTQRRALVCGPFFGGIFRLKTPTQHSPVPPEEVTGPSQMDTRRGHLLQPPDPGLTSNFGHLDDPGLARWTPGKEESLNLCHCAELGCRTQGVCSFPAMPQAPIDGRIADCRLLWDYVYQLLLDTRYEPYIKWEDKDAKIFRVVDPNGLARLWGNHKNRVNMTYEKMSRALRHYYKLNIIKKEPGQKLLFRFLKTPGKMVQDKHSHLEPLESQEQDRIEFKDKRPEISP
How it was run: as §1

ETV3 = target: T8, ETV3 (Homo sapiens, UniProt P41162-2 1-143)
T8 sequence: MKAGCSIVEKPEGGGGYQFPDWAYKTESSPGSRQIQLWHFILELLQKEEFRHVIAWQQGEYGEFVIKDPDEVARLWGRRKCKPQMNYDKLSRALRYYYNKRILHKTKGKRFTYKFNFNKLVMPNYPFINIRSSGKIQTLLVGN
How it was run: as §1

ETV6 = ETV6 (Homo sapiens, UniProt P41212 1-452)
How it was run: as §1

Chain of ETV6 (P41212 whole entry): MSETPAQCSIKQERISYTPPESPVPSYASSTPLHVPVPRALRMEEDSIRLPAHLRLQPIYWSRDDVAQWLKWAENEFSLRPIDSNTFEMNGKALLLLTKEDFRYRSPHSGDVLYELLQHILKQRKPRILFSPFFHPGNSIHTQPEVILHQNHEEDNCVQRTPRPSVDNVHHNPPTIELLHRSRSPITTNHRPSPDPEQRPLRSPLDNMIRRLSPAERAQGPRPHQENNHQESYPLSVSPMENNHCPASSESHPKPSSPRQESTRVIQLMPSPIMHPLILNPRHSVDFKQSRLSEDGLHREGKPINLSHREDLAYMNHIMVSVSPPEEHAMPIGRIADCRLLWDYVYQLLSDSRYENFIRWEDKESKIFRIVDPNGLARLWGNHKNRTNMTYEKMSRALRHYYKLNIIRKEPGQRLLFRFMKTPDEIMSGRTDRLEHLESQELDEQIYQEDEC
Chain of ETV1 (P50549 whole entry): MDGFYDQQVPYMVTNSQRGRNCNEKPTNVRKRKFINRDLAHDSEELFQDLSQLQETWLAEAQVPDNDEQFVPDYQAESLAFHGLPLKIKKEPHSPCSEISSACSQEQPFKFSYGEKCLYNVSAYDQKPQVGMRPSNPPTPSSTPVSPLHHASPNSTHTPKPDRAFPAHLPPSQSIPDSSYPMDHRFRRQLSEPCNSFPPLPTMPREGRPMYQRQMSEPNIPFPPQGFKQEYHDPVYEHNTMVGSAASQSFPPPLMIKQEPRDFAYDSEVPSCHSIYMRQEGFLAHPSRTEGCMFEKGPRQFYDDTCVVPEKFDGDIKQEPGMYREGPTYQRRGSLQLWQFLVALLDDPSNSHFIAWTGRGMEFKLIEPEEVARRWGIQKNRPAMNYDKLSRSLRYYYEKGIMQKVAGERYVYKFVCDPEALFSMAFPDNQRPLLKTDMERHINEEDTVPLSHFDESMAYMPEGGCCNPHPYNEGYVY

## TACAGC
ELK4
  binding signal: 1.02 fold enrichment (6-mer frequency, TF over GST control)
ETV2
  binding signal: 1.12 fold enrichment (6-mer frequency, TF over GST control)
ELF3
  binding signal: 1.16 fold enrichment (6-mer frequency, TF over GST control)
ETV1
  binding signal: 1.03 fold enrichment (6-mer frequency, TF over GST control)
ERF
  binding signal: 1.16 fold enrichment (6-mer frequency, TF over GST control)
ETV3L
  binding signal: 1.08 fold enrichment (6-mer frequency, TF over GST control)
ETS2
  binding signal: 1.1 fold enrichment (6-mer frequency, TF over GST control)
ETV7
  binding signal: 1.09 fold enrichment (6-mer frequency, TF over GST control)
ETV3
  binding signal: 1.02 fold enrichment (6-mer frequency, TF over GST control)
ETV6
  binding signal: 1.1 fold enrichment (6-mer frequency, TF over GST control)
